Hits are enriched below; roughly 1.7% of the tested compounds scored in any of these assays.
LYP inh 2 – PTPN22 phosphatase inhibitors, primary screen, biochemical, DiFMUP fluorescence, 2 µM | recombinant LYP catalytic domain | Tyrosine-protein phosphatase non-receptor type 22 (Homo sapiens), Q9Y2R2 | hit rate 0.21% among 96,000 | inhibition, % at 2 µM;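 active = inhibition at 2 µM at or above a set limit, the screen mean plus 3 SD, cut at about 24% in these data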;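 note: 0% = DMSO with enzyme and 100% = enzyme fully blocked by orthovanadate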
PLK1 inh – human PLK1 kinase inhibitors, primary screen, biochemical, TR-FRET; inhibition, % at 10 µM; AID 619, 2007; recombinant PLK1 kinase, TR-FRET peptide phosphorylation; Serine/threonine-protein kinase PLK1 (Homo sapiens), P53350; hit rate 0.53% among 97,000;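 active = inhibition of 50% or more in the single-concentration screen; inactive = inhibition below 50%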;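 note: 0% = DMSO max control and 100% = H-89 dihydrochloride min control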
Target sequence (P53350 whole entry, looked up): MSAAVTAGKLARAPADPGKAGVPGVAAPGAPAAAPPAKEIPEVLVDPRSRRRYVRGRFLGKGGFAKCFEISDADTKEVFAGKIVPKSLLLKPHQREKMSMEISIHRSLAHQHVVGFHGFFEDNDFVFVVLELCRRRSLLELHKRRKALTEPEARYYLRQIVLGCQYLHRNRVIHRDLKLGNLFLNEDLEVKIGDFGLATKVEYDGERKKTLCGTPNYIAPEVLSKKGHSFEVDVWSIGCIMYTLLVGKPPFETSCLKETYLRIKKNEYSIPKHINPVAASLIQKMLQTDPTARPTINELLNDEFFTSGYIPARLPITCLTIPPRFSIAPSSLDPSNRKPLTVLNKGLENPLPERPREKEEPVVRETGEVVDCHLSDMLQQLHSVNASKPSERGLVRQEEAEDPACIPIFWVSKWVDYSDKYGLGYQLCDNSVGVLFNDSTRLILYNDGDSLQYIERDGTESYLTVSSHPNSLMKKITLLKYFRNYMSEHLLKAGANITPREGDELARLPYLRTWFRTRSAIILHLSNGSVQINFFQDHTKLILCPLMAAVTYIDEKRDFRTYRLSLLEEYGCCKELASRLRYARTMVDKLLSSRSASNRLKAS
PLK1 PBD inh – Plk1 polo box domain binding inhibitors, primary screen, biochemical, fluorescence polarization; Plk1 PBD phosphopeptide binding; inhibition, %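 (tested at about 20 µM)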; hit rate 0.13% among 97,000; AID 693, 2007; in the data active = inhibition above about 34%, passing the limit was not always enough
EphB4 ephrin blk – EphB4-ephrin-B2 interaction antagonists, primary screen, biochemical, TNYL-RAW peptide probe, fluorescence polarization; EphB4 LBD / TNYL-RAW-Alexa532 peptide; inhibition, % at 7 µM; hit rate 0.15% among 97,000;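 active = inhibition above the screen-wide mean inhibition plus 3 SD, cut at about 15% in these data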;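 note: 0% = DMSO wells and 100% = excess unlabeled TNYL-RAW peptide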
FAK blocker – FAK kinase inhibitors, primary screen, biochemical | biochemical FAK kinase activity assay | inhibition, %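 (tested at 7 µM)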 | hit rate 0.84% among 97,000 | AID 727, 2007;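 note: 0% = DMSO and 100% = reference compound high control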
LYP act – LYP phosphatase activators, primary screen, biochemical, DiFMUP fluorescence, 2 µM; Tyrosine-protein phosphatase non-receptor type 22 (Homo sapiens), Q9Y2R2; recombinant LYP; 0 = plate median, 100 = signal doubled; activation, % at 2 µM; hit rate 0.11% among 96,000;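 active = activation at 2 µM above a set limit, the mean plus 5 SD, cut at about 37% in these data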
FAK inh confirm – FAK kinase inhibitors, retest, confirmation, biochemical; shares compounds with FAK blocker; FAK kinase biochemical inhibition assay; inhibition, % at 7 µM; hit rate 28% among 750
The depositor's hits bear a star. Cut-off read from the data, not from the text of the source, unless noted: active = inhibition above about 19%; inactive = the rest.

`CCc1ccc2nc3n[nH]c(N)c3cc2c1` gave LYP inh 2 -10, PLK1 inh 29, PLK1 PBD inh 17, EphB4 ephrin blk 2, FAK blocker 40*, LYP act 14 and FAK inh confirm 20*.
For CCCSc1nc(C)c(-c2csc(C(C#N)=C3CCCC3)n2)cc1C#N the results were LYP inh 2 26*, PLK1 inh -10, PLK1 PBD inh 21, EphB4 ephrin blk 4, FAK blocker 28*, LYP act -27 and FAK inh confirm 2.
For CN1C(=O)c2cccc3c(S(=O)(=O)NCc4ccco4)ccc1c23 the results were LYP inh 2 -7, PLK1 inh -12, PLK1 PBD inh 12, EphB4 ephrin blk -3, FAK blocker 36*, LYP act 6 and FAK inh confirm 21*.
Screening CCC(Sc1nncn1C)C(=O)Nc1ccccc1OC (centres undefined) returned LYP inh 2 4, PLK1 inh -7, PLK1 PBD inh -4, EphB4 ephrin blk 2, FAK blocker -3 and LYP act -5.
`O=P(OC1CCCCC1)(OC1CCCCC1)C(O)c1ccccc1` (centres undefined) gave LYP inh 2 -6, PLK1 inh -7, PLK1 PBD inh -21, EphB4 ephrin blk -3, FAK blocker 3 and LYP act 8.
`CC(=O)n1nc(-c2cccc(C)c2)nc1SCC(=O)Nc1ccccc1` gave LYP inh 2 13, PLK1 inh -5, PLK1 PBD inh 8, EphB4 ephrin blk 0, FAK blocker 19*, LYP act -9 and FAK inh confirm 9.
CC1CCCC(n2c(=S)[nH]c3ccccc3c2=O)C1C (centres undefined) was read as LYP inh 2 5, PLK1 inh 1, PLK1 PBD inh -12, EphB4 ephrin blk 1, FAK blocker 4 and LYP act -8.
CN=C1S/C(=C\c2cc(C)n(-c3ccccc3F)c2C)C(=O)N1C was read as LYP inh 2 2, PLK1 inh -3, PLK1 PBD inh -4, EphB4 ephrin blk -6, FAK blocker 21*, LYP act 1 and FAK inh confirm 5.
O=C(CSc1nnc(COc2ccccc2Cl)o1)NC(=O)NC1CCCC1 was read as LYP inh 2 1, PLK1 inh -9, PLK1 PBD inh 15, EphB4 ephrin blk -3, FAK blocker 23*, LYP act -1 and FAK inh confirm 8.
`CC(C)C(=O)Nc1ccc(N2CCCC2)cc1` gave LYP inh 2 -3, PLK1 inh -7, PLK1 PBD inh -14, EphB4 ephrin blk -4, FAK blocker 5 and LYP act 3.
Screening c1csc(Cc2nn3c(-c4n[nH]c5c4CCC5)nnc3s2)c1 returned LYP inh 2 17, PLK1 inh 6, PLK1 PBD inh -15, EphB4 ephrin blk -6, FAK blocker 28*, LYP act -19 and FAK inh confirm 8.
For Cc1cc(NC(=O)c2ccoc2C)no1 the results were LYP inh 2 -1, PLK1 inh -11, PLK1 PBD inh -6, EphB4 ephrin blk -6, FAK blocker -3 and LYP act -2.
CN1C(=O)c2cccc3c(S(=O)(=O)Nc4ccccn4)ccc1c23 was read as LYP inh 2 1, PLK1 inh -1, PLK1 PBD inh 0, EphB4 ephrin blk 2, FAK blocker 10 and LYP act -6.
For CC(C)(C)n1nc(-c2ccc(Cl)cc2)c2c(N)ncnc21 the results were LYP inh 2 -6, PLK1 inh 17, PLK1 PBD inh -7, EphB4 ephrin blk -5, FAK blocker 26*, LYP act 3 and FAK inh confirm 12.
Screening CCOC(=O)N1CCC(NC(=O)C(NC(=O)C2CCC(C)CC2)C(C)CC)CC1 (centres undefined) returned LYP inh 2 2, PLK1 inh -10, PLK1 PBD inh -22, EphB4 ephrin blk 0, FAK blocker -2 and LYP act -1.

Screening data deposited in PubChem by several laboratories.
